Screening data from PubChem BioAssay.
Hits are enriched below; roughly 3.5% of the tested compounds scored in any of these assays.
FBW7 activator: human FBW7 E3 ligase activation, primary screen. AlphaScreen FBW7–phospho-cyclin E peptide binding, activator screen. normalized activity (activation), % at 26.1 µM. 0.13% of 650,000 active. Q969H0; in the data active = normalized activity above about 1.9%;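 also: purified mutant Fbw7 with reduced substrate affinity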
Target sequence (Q969H0 whole entry, looked up): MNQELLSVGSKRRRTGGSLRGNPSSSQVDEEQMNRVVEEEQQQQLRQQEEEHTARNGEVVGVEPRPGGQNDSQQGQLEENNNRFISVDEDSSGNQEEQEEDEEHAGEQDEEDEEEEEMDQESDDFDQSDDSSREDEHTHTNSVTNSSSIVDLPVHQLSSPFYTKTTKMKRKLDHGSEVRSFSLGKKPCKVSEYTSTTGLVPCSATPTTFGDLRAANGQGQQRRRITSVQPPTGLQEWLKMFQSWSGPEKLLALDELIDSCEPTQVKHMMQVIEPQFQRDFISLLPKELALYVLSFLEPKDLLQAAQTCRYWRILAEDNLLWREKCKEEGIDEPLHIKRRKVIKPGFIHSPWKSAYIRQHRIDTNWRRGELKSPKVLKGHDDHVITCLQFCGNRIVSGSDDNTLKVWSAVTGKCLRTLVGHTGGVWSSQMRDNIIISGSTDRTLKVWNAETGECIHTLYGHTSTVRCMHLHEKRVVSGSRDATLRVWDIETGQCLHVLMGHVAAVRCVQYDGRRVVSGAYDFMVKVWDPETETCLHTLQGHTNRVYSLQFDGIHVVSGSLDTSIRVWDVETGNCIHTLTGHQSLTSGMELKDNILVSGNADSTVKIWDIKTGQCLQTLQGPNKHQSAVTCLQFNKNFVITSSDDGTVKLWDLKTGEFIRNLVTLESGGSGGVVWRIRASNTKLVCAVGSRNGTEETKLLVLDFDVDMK
TEAD-YAP block: TEAD-YAP interaction inhibition; HEK-TIYL cells, TEAD-Gal4/YAP UAS-luciferase luminescence; inhibition, % at 9.12 µM; 1.4% of 640,000 active; in the data active = inhibition above about 32%;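 also: 0% = median of test compound wells and 100% = reference inhibitor wells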
MITF inh: inhibitors of human MITF | AlphaScreen MITF homodimerization, bead proximity signal | inhibition, % at 2.6 µM | 0.91% of 650,000 active | AID 1259374; in the data active = inhibition above about 50%;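 also: 0% = vehicle wells with protein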
GPR151 ag: human GPR151 activation; activation, % at 11.2 µM; 1% of 650,000 active; PathHunter beta-arrestin GPR151 cells, luminescence; in the data active = activation above about 4.9%;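 also: 0% = median of compound wells and 100% = cells with positive control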
* hit, by the source's call.

SMILES	FBW7 activator	TEAD-YAP block	MITF inh	GPR151 ag
Cc1ccc(N2C(=O)NC(=O)/C(=C\c3cc(C)n(C)c3C)C2=O)cc1	0	5	15	-1
Cc1cc(Nc2ccc(N3CCOCC3)cc2)nc(N2CCc3ccccc3C2)n1	0	41*	19	2
CC(C)(C)C1CCc2c(sc(NC(=O)C34CC5CC(CC(C5)C3)C4)c2C#N)C1 (configuration not stated)	0	1	14	-1
Cc1csc(NC(=O)CCN2C(=O)/C(=C/C=C/c3ccccc3)SC2=S)n1	0	-14	61*	0
COc1ccc(/C=C2\SC(=O)NC2=Nc2ccccc2)c(OC)c1	0	47*	13	2
COC(=O)c1cc(NC(C)=O)c(Cl)c(NC(C)=O)c1	0	4	26	-1
O=C(Nc1cccc(NC(=O)c2cc(Br)ccc2Cl)c1)c1cccc(Cl)c1	0	1	-5	1
Cc1ccnc(NC(c2ccsc2)c2ccc3cccnc3c2O)c1 (configuration not stated)	0	89*	62*	0
O=C(NCc1cccc2ccccc12)N1CC(c2nc(-c3cccnc3)no2)C1	1	12	11	-1
O=C1N=C(N2CCOCC2)S/C1=C\c1c2ccccc2cc2ccccc12	0	5	15	1
CCN(C(=O)CSc1nc2ccccc2c(=O)n1Cc1ccco1)c1cccc(C)c1	1	14	14	1
O=C(Nc1nc(CCC(=O)N2CCCCCC2)cs1)NC1CCCCC1	0	41*	-2	2
Cc1ccc(NC(=O)C2C3CC/C=C\CC/C=C/CCC32)cc1C (configuration not stated)	0	2	-5	2
COc1ccc(CNS(=O)(=O)c2ccc(OC)c3ccccc23)cc1	0	34*	-5	4
O=[N+]([O-])CC(c1ccccc1)c1c[nH]c2ccccc12 (configuration not stated)	0	46*	0	0
CCOc1ccccc1N1CCN(Cc2cc(OC)c(OC)c(OC)c2)CC1	1	41*	35	-1
COc1ccc(CCNc2nc(-c3cccs3)ncc2C)cc1	0	44*	10	2
COc1cc(C2C3=C(CC(C)(C)CC3=O)OC3=C2C(=O)CC(C)(C)C3)ccc1OCc1ccc(F)cc1	2.0*	-5	21	-2
COc1cc2nc(NC(=O)c3ccc(Br)s3)sc2cc1OC	1	2	30	-1
CCOC(=O)N1CCN(C(=O)C2CCN(Cc3cccc(OC)c3O)CC2)CC1	0	-6	55*	-1
CCC(C)NS(=O)(=O)c1ccc(NC(=O)CCCOc2ccccc2)cc1 (configuration not stated)	0	4	0	1
O=C(Nc1ccc(F)c(F)c1)c1ccc(F)c(S(=O)(=O)N2CCCc3ccccc32)c1	0	43*	-14	1
CCOC(=O)C1=C(C)N=c2s/c(=C\c3ccc(-c4ccc(C(=O)O)cc4)o3)c(=O)n2C1c1cccs1 (configuration not stated)	0	5	3	-1
O=C(c1ccncc1)N1CC[C@@H]2[C@H](CCCN2C(=O)C(c2ccccc2)c2ccccc2)C1	0	-7	-2	-1
CCCCCCn1nc(C(=O)Nc2cc(C(N)=O)cc(C(N)=O)c2)c2ccccc2c1=O	2.1*	-4	-11	2
SMILES	FBW7 activator	TEAD-YAP block	MITF inh	GPR151 ag
Cn1cccc1/C=C(\C(=O)c1ccccc1)N1C=CC=CC1=C(C#N)C#N	0	61*	-5	0
c1ccc(-c2nc(NCCN3CCOCC3)c3ncn(-c4ccsc4)c3n2)cc1	0	33*	5	1
Cn1c(-c2cc(Cl)ccc2O)n[nH]c1=S	0	7	14	-1
Cc1cc(=O)[nH]c(N/N=C/c2cc(Br)ccc2O)n1	0	7	65*	-2
COc1ccc(-c2cc(-c3ccccc3)c(C#N)c(S(C)=O)n2)cc1 (configuration not stated)	0	53*	-8	0
CCc1cc(NCc2ccco2)n2nc3nc(C)cc(C)c3c2n1	252*	12	-361	0
O=C(Nc1ccccc1)C1=C(c2ccccc2)S(=O)(=O)CCS1(=O)=O	1	81*	11	1
O=C1c2ccccc2C(=O)N1Cc1cc(Cl)c2cccnc2c1O	0	9	9	1
COc1ccc2oc(=O)c(-c3csc(Nc4ccccc4OC)n3)cc2c1	0	48*	-5	1
Cc1nc(NCc2cccnc2)c2c(C)c(C)sc2n1	0	4	-3	-1
O=C(CCl)NC(Cc1ccccc1)c1ccccc1 (configuration not stated)	0	58*	11	0
CCN=C1S/C(=C\c2ccc(-c3cccc(C(=O)O)c3)o2)C(=O)N1CC	0	34*	8	1
CC1C/C(=C/c2ccncc2)C(=O)/C(=C/c2ccncc2)C1 (configuration not stated)	0	94*	-3	1
Cc1cccc(Oc2nc3c(C)cccn3c(=O)c2/C=C(\C#N)C(=O)N2CCOCC2)c1	0	36*	16	0
CCOC(=O)CNC(=O)OCc1ccccc1	0	4	0	-1
NC(=O)c1ccc(NC(=O)COC(=O)c2cc(C(F)(F)F)cc(C(F)(F)F)c2)cc1	0	7	10	1
COc1ccc(CCNC(=O)CSCc2ccc(C)cc2)cc1	2	0	6	0
Cc1cccc(/C=C2\SC(=S)N(CCC(=O)O)C2=O)c1	0	34*	16	-3
CC1=NN(c2ccc([N+](=O)[O-])cc2)C(=O)/C1=C\c1ccc(C)o1	0	2	81*	3
O=C1C/C(=N\Nc2ccc(S(=O)(=O)Nc3ccccc3)cc2[N+](=O)[O-])c2ccccc21	0	-17	24	-1
COc1cccc(C2C=C(c3ccc(C)cc3)Nc3nnnn32)c1 (configuration not stated)	0	32*	4	0
Cc1ccc(Nc2nc(N)c3ccccc3n2)cc1C	0	55*	19	-6
Cc1ccn2cc(-c3ccc(F)cc3)nc2c1	0	73*	13	-11
FC(F)(F)c1cccc(CNc2nc(Nc3ccccc3)nc3c2ncn3-c2ccsc2)c1	0	-2	8	3
Oc1cc2c(cc1O)C1c3ccc(O)c(O)c3OCC1(O)C2 (configuration not stated)	0	21	116*	-2
CCSCCOC(=O)C1=C(C)NC2=C(C(=O)CC(c3cccs3)C2)C1c1ccc(O)c(OC)c1 (configuration not stated)	0	8	14	-1
CCOc1ccc(NC(=O)c2ccc(C(=O)Nc3ccc(OCC)cc3)cc2)cc1	0	-6	8	3
CCOc1ccc(C(=O)Nc2ccccc2N2CCCC2)cc1	0	-14	-1	-1
COc1ccc(NC(=O)CSc2nc3ccc(N)cc3s2)cc1	0	-24	10	0
